# OPRM1-OPRD1 inv – inverse agonist of human OPRM1-OPRD1 heterodimerization; cell-based MOR-DOR heterodimer luminescence, inverse agonism; AID 504357; 340,000 tested, 0.21% active; inhibition, % at 9.3 µM; P35372+P41143; in the data active = inhibition above about 22%, passing the limit was not always enough
# HTR5A ag ctr – counter-screen for OPRM1-OPRD1 agonists: human HTR5A agonism. activation, % at 9.3 µM. AID 504692. P47898. HTR5A agonist assay, luminescence, cell-based. 340,000 tested, 0.61% active; in the data active = activation mostly above about 9.5%, no sharp cut-off; inactive = mostly below about 7.6%
# Target sequence (P47898 whole entry, looked up): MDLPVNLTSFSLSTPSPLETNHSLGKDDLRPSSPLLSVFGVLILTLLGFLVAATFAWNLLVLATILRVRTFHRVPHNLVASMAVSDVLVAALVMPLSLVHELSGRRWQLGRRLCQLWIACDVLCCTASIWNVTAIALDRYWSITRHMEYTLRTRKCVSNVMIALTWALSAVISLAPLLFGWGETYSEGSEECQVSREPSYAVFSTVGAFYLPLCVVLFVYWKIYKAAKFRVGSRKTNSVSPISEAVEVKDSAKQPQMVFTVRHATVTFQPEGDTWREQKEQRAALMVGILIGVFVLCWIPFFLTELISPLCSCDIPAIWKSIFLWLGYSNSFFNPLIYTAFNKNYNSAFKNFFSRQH
# OPRM1-OPRD1 ag – OPRM1-OPRD1 heterodimerization agonism; P35372+P41143; cells, luminescence; activation, % at 9.3 µM; 340,000 tested, 0.3% active; in the data active = activation above about 18%
# HTR5A inv ag – counter-screen for OPRM1-OPRD1 inverse agonists: human HTR5A inverse agonism | inhibition, % at 9.3 µM | AID 504634 | HTR5A cell line, luminescence | 340,000 tested, 0.083% active; in the data active = inhibition mostly above about 23%, no sharp cut-off; inactive = mostly below about 18%
# MOR-DOR inv conf – confirmation of human OPRM1-OPRD1 heterodimerization inverse agonists | cells expressing OPRM1/OPRD1 heterodimer, luminescence | 580 tested, 20% active | shares compounds with OPRM1-OPRD1 inv | inhibition, % at 9.3 µM; in the data active = inhibition above about 32%
# HTR5A inv ctr2 – inverse agonist of human HTR5A in OPRM1-OPRD1 counter-screen | shares compounds with OPRM1-OPRD1 inv | HTR5A-expressing cells, luminescence, inverse agonism | inhibition, % at 9.3 µM | 580 tested, under 10 active | AID 504914; call rule not given here
# Hits are given with their value; i = inactive; nt = no result shown. An excerpt weighted towards active compounds, which were near 1.1% of everything screened.
SMILES,OPRM1-OPRD1 inv,HTR5A ag ctr,OPRM1-OPRD1 ag,HTR5A inv ag,MOR-DOR inv conf,HTR5A inv ctr2
CS(=O)(=O)NCCSCc1ccccc1,i,i,i,i,nt,nt
CC1(c2ccc([N+](=O)[O-])cc2)Nc2ccccc2S1 (stereo unspecified),i,i,i,i,nt,nt
CCN(c1ccccc1)S(=O)(=O)c1nnc(NC(=O)c2ccccc2OC)s1,i,i,i,i,nt,nt
O=C(CC(Cc1ccccc1)C(=O)O)Nc1ccccc1 (stereo unspecified),i,i,i,i,nt,nt
CCCNC(=O)c1nnsc1S(=O)(=O)c1ccc(Cl)cc1,32,i,i,i,i,i
Cc1cc(C(=O)COC(=O)c2ccc(O)cc2O)c(C)n1-c1ccccc1,i,i,i,i,nt,nt
Cc1csc(=O)n1CCC(=O)OCC(=O)NNC(=O)c1ccccc1,i,i,i,i,nt,nt
COc1ccc2nc(NN=C(C)c3ccccn3)cc(C)c2c1,39,i,i,i,i,i
O=C(COC(=O)c1ccccc1)c1ccc(S(=O)(=O)N2CCCCC2)cc1,46,i,i,i,32,i
O=C(COC(=O)c1ccc(Br)o1)c1ccc(S(=O)(=O)N2CCCCC2)cc1,65,i,i,i,i,i
COCCN(C(=O)CCC(=O)Nc1cccnc1)C(C(=O)NC1CCCCC1)c1ccccc1 (stereo unspecified),36,i,i,i,i,i
O=C(COc1ccccc1)OCC(=O)c1ccc(S(=O)(=O)N2CCCCC2)cc1,80,i,i,i,i,i
COc1ccc(NC(=O)CN2C(=O)NC(C)(c3ccc(C)cc3)C2=O)c([N+](=O)[O-])c1 (stereo unspecified),i,i,i,i,nt,nt
O=C(CSc1nccc(-c2cccs2)n1)Nc1ccc(Cl)cc1,i,i,i,i,nt,nt
O=S(=O)(Nc1ccccn1)c1ccc(Cl)c2ccccc12,i,i,i,i,nt,nt
O=C1Nc2ccccc2C1=NN1CCCCCC1,38,i,i,i,i,i
CC(C)(C)C(=O)NC(=S)NNC(=O)c1ccc(Cl)cc1Cl,39,i,i,i,i,i
Cc1cc(N2CCN(c3ccccc3)CC2)nc(NCc2ccccc2)n1,i,i,i,i,nt,nt
COc1cc(C=NNc2nc3c([nH]2)c(=O)n(C)c(=O)n3C)ccc1O,35,i,i,i,i,i
CC(C)Sc1ncnc2[nH]ncc12,i,i,i,i,nt,nt
CCC(=O)Nc1cccc(C2=NN(c3ccccc3)C(c3ccc(OC)cc3)C2)c1 (stereo unspecified),i,i,i,i,nt,nt
CC(C)[C@H](NC(=O)c1ccccc1)C(=O)OCC(=O)c1ccc(S(=O)(=O)N2CCCCC2)cc1,30,i,i,i,i,i
O=Nc1c2cc3ccccc3[nH]c-2c2ccccc12,i,i,i,i,nt,nt
OC1=C(O)c2nc3ccccc3nc21,84,i,i,i,73,i
COc1ccc(S(=O)(=O)N=Nc2c(O)[nH]c3ccccc23)cc1,45,i,i,i,i,i
SMILES,OPRM1-OPRD1 inv,HTR5A ag ctr,OPRM1-OPRD1 ag,HTR5A inv ag,MOR-DOR inv conf,HTR5A inv ctr2
O=C(N/N=C/c1c[nH]c2ccccc12)c1cc(-c2ccccc2)n[nH]1,i,i,i,i,nt,nt
N#Cc1nc(Nc2cc(F)cc(F)c2)c2ncn(CC(F)F)c2n1,i,i,i,i,nt,nt
Cc1ccc(CCC(=O)Nc2ccc(Br)cc2)o1,i,i,i,i,nt,nt
CCOc1ccc(OCC(=O)N(CCC2=CCCCC2)c2c(N)n(Cc3ccccc3)c(=O)[nH]c2=O)cc1,i,i,i,i,nt,nt
CCCSCCCNC(=O)c1ccc(C)c(NC(=O)C2=C(C)OCCS2)c1,i,i,i,i,nt,nt
CC(C)CC1NC(=O)N(CC(=O)N(C)C2CCCCC2)C1=O (stereo unspecified),i,i,i,i,nt,nt
N#CC(C#N)=C1C=CC=CN1/C(=C\c1ccccc1Cl)C(=O)c1ccccc1,35,i,i,i,i,i
O=C1OCC(c2ccc(Cl)s2)=C1c1ccccc1[N+](=O)[O-],i,i,i,i,nt,nt
CSc1nnc(C)c(/C=C/NOCc2ccc(Cl)cc2)n1,44,i,i,i,i,i
Cc1ccc(Cl)c2c1NC(=O)C2(O)CC(=O)c1ccccc1O (stereo unspecified),80,i,i,i,75,i
COc1ccc(CC(=O)OCC(=O)c2ccc(S(=O)(=O)N3CCCCC3)cc2)cc1,50,i,i,i,i,i
N#CC1=C2N=C(N)c3c(sc4c3CCCCC4)N2C2=C(C(=O)CCC2)C1c1ccccc1 (stereo unspecified),i,i,i,i,nt,nt
O=C(CSc1nnc(SCc2ccccc2)s1)N/N=C/c1ccc(Cl)cc1Cl,i,i,i,i,nt,nt
O=C(CCCOc1ccccc1)Nc1ccc(Cl)c(S(=O)(=O)N2CCOCC2)c1,i,i,i,i,nt,nt
Cc1ccc(C(=O)CNc2ccc(C)cc2C)cc1,26,i,i,i,i,i
CC(C)C(c1nnnn1Cc1cccs1)N1CCN(C(=O)c2ccco2)CC1 (stereo unspecified),i,i,i,i,nt,nt
Cc1ccc(NC2=Nc3ccccc3CC2)cc1,i,i,i,i,nt,nt
Cc1ccc(C(=O)COC(=O)CCC(=O)Nc2cccc(Cl)c2)cc1[N+](=O)[O-],52,i,i,i,32,i
COc1ccc(/C=C2/SC(=S)N(CCCC(=O)N3CCN(C)CC3)C2=O)cc1,i,i,i,i,nt,nt
Cc1sc(NC(=O)CSc2nnc(COc3ccccc3)n2C)c(C#N)c1C,i,i,i,i,nt,nt
CC1CCCC(C)N1C(=O)COC(=O)C12CC3CC(CC(Cl)(C3)C1)C2 (stereo unspecified),i,i,i,i,nt,nt
O=C1Nc2ccccc2C1=O,55,i,i,i,33,i
CCOc1ccc(CNC23CN4CN(CN(C4)C2)C3)cc1,16,i,i,i,i,i
O=C(COC(=O)c1ccco1)c1ccc(S(=O)(=O)N2CCCCC2)cc1,53,i,i,i,i,i
COc1ccc(S(=O)(=O)N2CCN(CC(=O)Nc3c(C)n[nH]c3C)CC2)cc1OC,i,i,i,i,nt,nt
SMILES,OPRM1-OPRD1 inv,HTR5A ag ctr,OPRM1-OPRD1 ag,HTR5A inv ag,MOR-DOR inv conf,HTR5A inv ctr2
COCc1cc(C)nc2sc(C(=O)N3CCCCC3)c(N)c12,39,i,i,i,i,i
Cc1ccc(S(=O)(=O)N=Nc2c(O)[nH]c3ccccc23)cc1C,47,i,i,i,i,i
CC(C)CC(=O)Nc1cccc2c1C(=O)N(c1ccccc1)C2=O,i,i,i,i,nt,nt
COc1ccccc1NC(=O)CCC(=O)OCC(=O)c1ccc(C)c([N+](=O)[O-])c1,53,i,i,i,i,i
Cc1cccc(N=C2C(=O)Nc3c(Cl)cccc32)c1,56,i,i,i,i,i
Cc1ccc(C(=O)COC(=O)CCC(=O)NC2CCCCC2)cc1[N+](=O)[O-],47,i,i,i,35,i
CC(CCOS(N)(=O)=O)c1ccccc1 (stereo unspecified),i,i,i,i,nt,nt
COc1ccc(N2COC3c4cccc5cccc(c45)C32)cc1 (stereo unspecified),50,i,i,i,i,i
